Records with an inconclusive call do not appear. Some compounds were tested as several samples or in several runs, with calls that do not always agree. Calls of active or inactive are those of the source. Calls come from the whole dose curve; as a rule, active = well fitted curve in the direction sought with a large enough effect; inconclusive = small, poorly fitted or top-dose-only effect, or another doubt; inactive = no such curve, though single readings can be large; an effect the other way counts as inactive or inconclusive.
Assays:
[1] = biological target: Retinaldehyde dehydrogenase 3 (Homo sapiens) (UniProt P47895); experiment: qHTS for Inhibitors of the Aldehyde Dehydrogenase Family (ALDH1A3) Primary screen (AID 2061315);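 note: plate controls were DMSO vehicle for no effect and reference inhibitor for full effect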
[2] = BET inhibitor-based combinations targeting novel dependencies in MECOM-rearranged (r) AML: SET-2 cell line (AID 2202231); conditions: SET-2 AML cells viability, CellTiter-Glo luminescence, 48 h; viability: stronger effect = lower value, concentration not given here; note: nearly all actives have a fitted effect of over 35% in size; note: potency is the fitted concentration of half-maximal effect;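 for viability: plate controls were DMSO treated cells for no effect and wells without cells for full effect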
Procedure, shortened: (§1)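 Readout: CellTiter-Glo luminescence. Exposure: 48 h, 11 concentrations, 500 cells/well. Metric: AUC and within-line Z-AUC after DMSO/empty-well normalization.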

[3] = BET inhibitor-based combinations targeting novel dependencies in MECOM-rearranged (r) AML: OCI-AML3 cell line (AID 2202232); conditions: Potency: OCI-AML3 viability; note: nearly all actives have a fitted effect of over 35% in size; note: potency is the fitted concentration of half-maximal effect;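 for viability (% of control): series mostly up to about 46 µM; plate controls were DMSO vehicle wells for no effect and wells without cells for full effect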
Procedure, shortened: as §1

[4] = BET inhibitor-based combinations targeting novel dependencies in MECOM-rearranged (r) AML: MV-4-11 cell line (AID 2202233); note: nearly all actives have a fitted effect of over 45% in size; note: potency is the fitted concentration of half-maximal effect;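 for viability, % of control: plate controls were DMSO for no effect and blank wells for full effect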
Procedure, shortened: (§2)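 Seeding density was 500 cells/well, and drug exposure lasted 48 hr under standard culture conditions. Read-out used CellTiter-Glo reagent with a 15 min room-temperature incubation before luminescence measurement; AUC and Z-AUC summarize the normalized responses.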

[5] = BET inhibitor-based combinations targeting novel dependencies in MECOM-rearranged (r) AML: HNT-34 cell line (AID 2202234); note: nearly all actives have a fitted effect of over 35% in size; note: potency is the fitted concentration of half-maximal effect;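 for viability (% of control): plate controls were vehicle wells for no effect and cell-free wells for full effect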
Procedure, shortened: as §2

[6] = BET inhibitor-based combinations targeting novel dependencies in MECOM-rearranged (r) AML: UCSD-AML1 cell line (AID 2202235); note: nearly all actives have a fitted effect of over 40% in size; note: potency is the fitted concentration of half-maximal effect;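 for viability (% of control): series mostly up to about 46 µM; plate controls were DMSO vehicle wells for no effect and blank wells for full effect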
Procedure, shortened: as §2

[7] = BET inhibitor-based combinations targeting novel dependencies in MECOM-rearranged (r) AML: AML-191 cell line (AID 2202236; note: nearly all actives have a fitted effect of over 35% in size; note: potency is the fitted concentration of half-maximal effect;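 for viability (% of control): plate controls were vehicle wells for no effect and wells without cells for full effect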)
Procedure, shortened: as §1

[8] = BET inhibitor-based combinations targeting novel dependencies in MECOM-rearranged (r) AML: AML-194 cell line (AID 2202237; note: nearly all actives have a fitted effect of over 40% in size; note: potency is the fitted concentration of half-maximal effect;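 for viability (% of control): plate controls were vehicle wells for no effect and wells without cells for full effect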)
Procedure, shortened: as §1

[9] = biological target: Aldehyde dehydrogenase 1A1 (Homo sapiens) (UniProt P00352); experiment: qHTS for Inhibitors of the Aldehyde Dehydrogenase Family (ALDH1A1) Confirmatory screens (AID 2061316); note: potency is the fitted concentration of half-maximal effect; nearly all actives have a fitted effect of over 65% in size

Nc1nccn2c(C3CCC(C(=O)O)CC3)nc(-c3cc4cccc(Cl)c4[nH]3)c12 (stereo unspecified)
inactive: Potency [1]
active: Potency [2] 7.42 µM | Potency [3] 4.68 µM | Potency [4] 2.35 µM | Potency [5] 1.48 µM | Potency [6] 1.05 µM

CC(=O)OCC(=O)[C@@]12OC(C)(C)O[C@@H]1C[C@H]1[C@@H]3C[C@H](F)C4=CC(=O)C=C[C@]4(C)[C@@]3(F)[C@@H](O)C[C@@]12C
inactive: viability [2] 105% | Potency [3] | Potency [4]

CC1(C)C(N(O)C(=O)Nc2ccc(Cl)cc2)N(c2ccc(Cl)cc2)C(=O)N1CC(=O)N/N=C/C=C/c1ccc([N+](=O)[O-])o1 (stereo unspecified)
active: Potency [2] 20.9 µM | Potency [3] 3.32 µM | Potency [4] 4.68 µM | Potency [5] 13.2 µM

CNC(=O)Cn1cc(-c2ccc3c(c2)C(F)CC32NC(=O)N(CC(=O)N(Cc3ccc(F)cc3)[C@@H](C)C(F)(F)F)C2=O)cn1 (stereo partly specified)
118 nM (active) and inactive: Potency [6]
active: Potency [2] 3.72 µM | Potency [4] 11.8 µM | Potency [5] 0.0742 µM
inactive: viability [2] 103% | Potency [7] | Potency [8]

N#C/C(=C\c1ccc(O)c(O)c1)C(=O)NCc1ccccc1
active: Potency [2] 14.8 µM

C=CCNC1=C2CC(C)CC(OC)C(O)C(C)/C=C(\C)C(OC(N)=O)C(OC)/C=C/C=C(\C)C(=O)NC(=CC1=O)C2=O (stereo unspecified)
active: Potency [2] 8.33 µM | Potency [3] 0.662 µM | Potency [4] 0.166 µM | Potency [5] 3.32 µM

Cn1cc(/C=C2\C(=O)Nc3cccnc32)c2ccccc21
inactive: viability [2] 86.8%

NS(=O)(=O)c1ccc(S(=O)(=O)Nc2cccc3c(Cl)c[nH]c23)cc1
active: Potency [2] 14.8 µM | Potency [3] 2.95 µM | Potency [4] 0.59 µM | Potency [5] 1.32 µM | Potency [6] 2.35 µM

COc1ccc(Oc2cc(NCCC(F)(F)F)c3ncc(-c4ccc(C(=O)NC5CC5)c(C)c4)n3n2)c(F)c1F
active: Potency [3] 0.0235 µM | Potency [4] 0.0661 µM | Potency [5] 0.417 µM
inactive: viability [2] 80.2%

C[C@H]1CC2[C@@H]3CCC4=CC(=O)C=C[C@]4(C)[C@@]3(F)[C@@H](O)C[C@]2(C)[C@@]1(O)C(=O)CO (stereo partly specified)
inactive: viability [2] 115% | Potency [3] | Potency [4] | Potency [5]

CN[C@H]1CN(c2ccc3c(=O)c(C(=O)O)cn(-c4nccs4)c3n2)C[C@@H]1OC
active: Potency [2] 2.41 µM | Potency [3] 1.08 µM | Potency [4] 0.27 µM | Potency [5] 0.679 µM | Potency [6] 0.855 µM

CC1Cc2ccccc2N1C(=O)Cc1nc(N2CCOCC2)cc(=O)[nH]1 (stereo unspecified)
inactive: viability [2] 99.9%

C=CC(=O)N1CCC(CNc2ncnc(N)c2-c2ccc(Oc3ccccc3)cc2)CC1
inactive: viability [2] 101%
active: Potency [3] 16.6 µM | Potency [4] 13.2 µM

C=CC(=O)N1C[C@H](Nc2ncnc3[nH]ccc23)CC[C@@H]1C
inactive: viability [2] 94.9%

C[C@H](O)[C@@H]1C(=O)N2C(C(=O)O)=C(S[C@@H]3CN[C@H](CNS(N)(=O)=O)C3)[C@@H](C)[C@@H]12
inactive: Potency [1] | viability [2] 118% | Potency [3] | Potency [6] | Potency [7] | Potency [8]

Cc1ccnc(N(C)C(=S)N2CCN(c3cccc(C(F)(F)F)c3)CC2)c1
active: Potency [9] 11.3 µM

CC(C)Oc1ccc(-c2nc(-c3cccc4c3CC[C@@H]4NCCO)no2)cc1C#N
inactive: viability [2] 97.4%

COc1cc(/C=C/C(=O)CC(=O)/C=C/c2ccc(O)c(OC)c2)ccc1O
active: Potency [2] 20.9 µM | Potency [3] 8.33 µM | Potency [4] 3.32 µM | Potency [5] 14.8 µM | Potency [6] 13.2 µM | Potency [7] 16.6 µM | Potency [8] 18.6 µM

C[C@@H](Oc1cc(C(=O)Nc2ccc(C(=O)N3CCN(C)CC3)cc2)nnc1N)c1c(Cl)ccc(F)c1Cl
active: Potency [2] 18.6 µM | Potency [3] 5.9 µM | Potency [4] 1.66 µM | Potency [5] 1.18 µM | Potency [6] 1.18 µM | Potency [7] 0.934 µM

Cn1cc(C[C@@H](N)C(=O)O)c2ccccc21
inactive: viability [2] 113% | viability (% of control) [3] 111% [at 8.46 µM] | viability, % of control [4] 103% [at 8.46 µM] | viability (% of control) [5] 100% [at 8.46 µM] | viability (% of control) [6] 112% [at 8.46 µM] | viability (% of control) [7] 110% [at 8.46 µM] | viability (% of control) [8] 109% [at 8.46 µM]

CC1(C)S[C@H]2[C@H](NC(=O)[C@@H](N)c3ccc(O)cc3)C(=O)N2[C@H]1C(=O)O
inactive: viability [2] 99.7% | Potency [3] | Potency [4] | Potency [5] | Potency [6] | Potency [7] | Potency [8]

CCOC(=O)CCNc1cc(N2CCc3ccccc3CC2)nc(-c2ccccn2)n1
active: Potency [2] 3.72 µM | Potency [3] 14.8 µM | Potency [4] 8.33 µM | Potency [5] 2.35 µM | Potency [6] 3.32 µM | Potency [7] 2.95 µM | Potency [8] 2.95 µM

C[C@]12CC[C@H](O)CC1=CC[C@@H]1[C@@H]2CC[C@]2(C)C(c3cccnc3)=CC[C@@H]12
inactive: viability [2] 107% | Potency [3] | Potency [4] | Potency [5] | Potency [6] | Potency [7] | Potency [8]

NC(=O)c1nc(F)c[nH]c1=O
inactive: viability [2] 119% | Potency [3] | Potency [4] | Potency [5] | Potency [6] | Potency [7] | Potency [8]

Cc1ccc(Nc2ncc3c(n2)N(C)C(=O)N(c2cc(NC(=O)c4cccc(C(F)(F)F)c4)ccc2C)C3)cn1
active: Potency [2] 0.934 µM | Potency [3] 0.263 µM | Potency [4] 0.0372 µM | Potency [5] 0.0118 µM | Potency [6] 0.0934 µM | Potency [7] 0.0833 µM

From PubChem BioAssay (NCATS)
